Results published in paper PMC7862700, “An all-to-all approach to the identification of sequence-specific readers for epigenetic DNA modifications on cytosine”.

What follows are sequences tested against T1, FLI1 (Homo sapiens, UniProt Q01543 1-452) (assay: DAPPL (digital affinity profiling via proximity ligation, sequencing); 10 mM Tris-HCl pH 7.5, 50 mM NaCl, 1 mM DTT, 4% glycerol, room temperature, 30 min; GST-TFs on glutathione beads, 16-mer random dsDNA library, 0.1% formaldehyde crosslink after washing; high values mean tight binding). Conditions: protein: recombinant; tags: N-terminal GST; dsDNA, one strand shown.
T1 sequence: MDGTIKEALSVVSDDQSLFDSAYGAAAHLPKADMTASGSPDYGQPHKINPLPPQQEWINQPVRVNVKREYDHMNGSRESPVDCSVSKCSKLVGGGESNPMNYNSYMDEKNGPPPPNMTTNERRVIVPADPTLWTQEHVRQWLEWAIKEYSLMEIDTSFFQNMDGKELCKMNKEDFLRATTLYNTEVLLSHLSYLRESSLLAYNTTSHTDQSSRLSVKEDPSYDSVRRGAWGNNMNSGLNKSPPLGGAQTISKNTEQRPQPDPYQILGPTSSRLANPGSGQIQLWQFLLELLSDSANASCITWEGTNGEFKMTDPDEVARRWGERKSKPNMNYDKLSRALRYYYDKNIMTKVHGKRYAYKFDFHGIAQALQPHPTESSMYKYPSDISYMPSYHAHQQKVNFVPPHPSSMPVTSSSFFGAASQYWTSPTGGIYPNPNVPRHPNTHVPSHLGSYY
In short: (§1)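 Yeast served to express human transcription factors as GST fusions, which were then captured on glutathione beads and labelled with DNA barcodes. Pooled with a tag-only sample, they were incubated with 200 nmole of a 16-mer random double-stranded DNA library for 30 min at room temperature in Tris/NaCl/DTT/glycerol buffer, washed, crosslinked with 0.1% formaldehyde, ligated by proximity, amplified by PCR and sequenced. Dividing each hexamer's read frequency for a factor by its frequency for the tag-only sample gives the binding signal.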
With CCTCAC the binding signal was 1.29 fold enrichment (6-mer frequency, TF over GST control).
With CGTCAC the binding signal was 1.24 fold enrichment (6-mer frequency, TF over GST control).
CATGCT was tested, and the binding signal was 1.33 fold enrichment (6-mer frequency, TF over GST control).
CTTACT was tested, and the binding signal was 1.38 fold enrichment (6-mer frequency, TF over GST control).
In the case of CGGCAT, the binding signal is reported as 1.07 fold enrichment (6-mer frequency, TF over GST control).
With TGCATT the binding signal was 1.34 fold enrichment (6-mer frequency, TF over GST control).
With TCGCAA the binding signal was 1.21 fold enrichment (6-mer frequency, TF over GST control).
With TCGTAC the binding signal was 1.13 fold enrichment (6-mer frequency, TF over GST control).
In the case of TTTACG, the binding signal is reported as 1.39 fold enrichment (6-mer frequency, TF over GST control).
In the case of GAAGCA, the binding signal is reported as 1.23 fold enrichment (6-mer frequency, TF over GST control).
With TTTCAA the binding signal was 1.24 fold enrichment (6-mer frequency, TF over GST control).
For ACCCGC, the binding signal was 1.27 fold enrichment (6-mer frequency, TF over GST control).
With GGAACT the binding signal was 1.83 fold enrichment (6-mer frequency, TF over GST control).
In the case of AGGAAG, the binding signal is reported as 1.24 fold enrichment (6-mer frequency, TF over GST control).
In the case of TTATTC, the binding signal is reported as 1.48 fold enrichment (6-mer frequency, TF over GST control).
With AACCAC the binding signal was 1.18 fold enrichment (6-mer frequency, TF over GST control).
With CTAAAC the binding signal was 1.24 fold enrichment (6-mer frequency, TF over GST control).
With GTTCAC the binding signal was 1.23 fold enrichment (6-mer frequency, TF over GST control).
With GATGCC the binding signal was 1.45 fold enrichment (6-mer frequency, TF over GST control).
In the case of CACACG, the binding signal is reported as 1.14 fold enrichment (6-mer frequency, TF over GST control).
With CCTCAT the binding signal was 1.35 fold enrichment (6-mer frequency, TF over GST control).
With TTTGGT the binding signal was 1.48 fold enrichment (6-mer frequency, TF over GST control).
ACCCCG was tested, and the binding signal was 1.24 fold enrichment (6-mer frequency, TF over GST control).
For TTTGGC, the binding signal was 1.33 fold enrichment (6-mer frequency, TF over GST control).
In the case of CGTATG, the binding signal is reported as 1.1 fold enrichment (6-mer frequency, TF over GST control).
AACAAG was tested, and the binding signal was 1.08 fold enrichment (6-mer frequency, TF over GST control).
For ACACCT, the binding signal was 1.1 fold enrichment (6-mer frequency, TF over GST control).
CGTACC was tested, and the binding signal was 1.24 fold enrichment (6-mer frequency, TF over GST control).
CCATCT was tested, and the binding signal was 1.3 fold enrichment (6-mer frequency, TF over GST control).
GACCTC was tested, and the binding signal was 1.22 fold enrichment (6-mer frequency, TF over GST control).
CCATAC was tested, and the binding signal was 1.23 fold enrichment (6-mer frequency, TF over GST control).
For CCTCAA, the binding signal was 1.47 fold enrichment (6-mer frequency, TF over GST control).
TGATCC was tested, and the binding signal was 1.28 fold enrichment (6-mer frequency, TF over GST control).
With AAAGAT the binding signal was 1.18 fold enrichment (6-mer frequency, TF over GST control).
GCCAAT was tested, and the binding signal was 1.1 fold enrichment (6-mer frequency, TF over GST control).
CGTCTT was tested, and the binding signal was 1.46 fold enrichment (6-mer frequency, TF over GST control).
In the case of CGCTAC, the binding signal is reported as 1.24 fold enrichment (6-mer frequency, TF over GST control).
CAGGAT was tested, and the binding signal was 1.23 fold enrichment (6-mer frequency, TF over GST control).
In the case of ATTGCC, the binding signal is reported as 1.28 fold enrichment (6-mer frequency, TF over GST control).
In the case of GGCTAG, the binding signal is reported as 1.07 fold enrichment (6-mer frequency, TF over GST control).

What follows are sequences tested against T2, ELK1 (Homo sapiens, UniProt P19419 1-428) in the same assay as above. Conditions: protein: recombinant; tags: N-terminal GST; dsDNA, one strand shown.
T2 sequence: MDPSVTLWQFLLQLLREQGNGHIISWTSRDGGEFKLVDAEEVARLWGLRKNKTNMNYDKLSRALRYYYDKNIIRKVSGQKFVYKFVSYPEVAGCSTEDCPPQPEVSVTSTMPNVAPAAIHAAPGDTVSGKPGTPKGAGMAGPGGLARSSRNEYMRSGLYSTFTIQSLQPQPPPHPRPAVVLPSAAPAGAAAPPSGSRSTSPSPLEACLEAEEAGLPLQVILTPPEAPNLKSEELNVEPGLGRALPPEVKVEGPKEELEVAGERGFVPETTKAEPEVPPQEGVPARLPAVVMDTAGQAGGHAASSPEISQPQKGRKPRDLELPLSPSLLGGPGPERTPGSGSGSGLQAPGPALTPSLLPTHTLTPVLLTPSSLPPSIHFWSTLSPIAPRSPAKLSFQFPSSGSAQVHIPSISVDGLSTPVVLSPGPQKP
In short: as §1
In the case of CCTCAC, the binding signal is reported as 1.3 fold enrichment (6-mer frequency, TF over GST control).
For CGTCAC, the binding signal was 1.27 fold enrichment (6-mer frequency, TF over GST control).
CATGCT was tested, and the binding signal was 1.2 fold enrichment (6-mer frequency, TF over GST control).
For CTTACT, the binding signal was 1.31 fold enrichment (6-mer frequency, TF over GST control).
With CGGCAT the binding signal was 1.13 fold enrichment (6-mer frequency, TF over GST control).
In the case of TGCATT, the binding signal is reported as 1.34 fold enrichment (6-mer frequency, TF over GST control).
For TCGCAA, the binding signal was 1.22 fold enrichment (6-mer frequency, TF over GST control).
For TCGTAC, the binding signal was 1.13 fold enrichment (6-mer frequency, TF over GST control).
TTTACG was tested, and the binding signal was 1.28 fold enrichment (6-mer frequency, TF over GST control).
With GAAGCA the binding signal was 1.35 fold enrichment (6-mer frequency, TF over GST control).
